3T3 cytotox – cytotoxic compounds in NIH 3T3 cells; NIH 3T3 viability, CellTiter-Glo ATP luminescence, 48-72 h; Potency, µM (top dose mostly 96.7 µM), without a hit: top-dose activity change, negative = cytotoxicity, hits mostly inhibitors; 94,000 compounds, 4.3% hits; AID 1345082; further: nearly all actives have a fitted effect of over 55% in size
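Cytotoxicity was measured by CellTiter-Glo ATP luminescence after 48 or 72 h compound exposure at 37 °C. Mouse NIH 3T3 fibroblasts were seeded at 400 cells/well and dosed by 23 nL pin transfer.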
HEK293 viab – counter-screen for SNCA expression inhibitors: cell viability; HEK-293-SNCA-luc viability, GF-AFC fluorescence, 24 h; Potency, µM (titrated, usually from 57.1 µM), without a hit: top-dose activity change, negative = cytotoxicity, usual class: cytotoxic; 150,000 compounds, 0.12% hits; AID 1671193;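 further: 0% = DMSO-treated cells and -100% = medium-only wells without cells; nearly all actives have a fitted effect of over 30% in size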
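Cytotoxicity counterscreen: after 24 h compound treatment of genome-edited SNCA-luciferase HEK-293 cells, live-cell protease substrate GF-AFC read by fluorescence after 30 min; activity scaled between DMSO (0%) and medium-only (-100%), curves Hill-fitted.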
SNCA expr inh – SNCA gene expression inhibition. 140,000 compounds, 0.17% hits. HEK-293 SNCA-luciferase knock-in, luminescence, 24 h. AID 1671194. Potency, µM (titrated, usually from 57.2 µM), without a hit: at the highest dose activity change, negative = inhibition, usual class: inhibitors;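 further: plate controls were DMSO cells for no effect and cell-free wells for full effect; nearly all actives have a fitted effect of over 45% in size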
hNpr1 antagonist – antagonists of human natriuretic peptide receptor Npr1; HEK293 hNpr1 GloSensor cGMP, ANP-stimulated luminescence; Potency, µM (titrated, usually from 46.3 µM), without a hit: at the highest dose activity change, negative = inhibition, hits mostly inhibitors; 76,000 compounds, 1.6% hits; calls by dose curve; further: nearly all actives have a fitted effect of over 60% in size
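Compound pre-incubated 30 min at room temperature on GloSensor-loaded HEK293 cells stably carrying hNpr1 and the pGS-40F cGMP biosensor. Stimulation uses hNppA at 0.1 nM final; luminescence is taken at baseline and 20 min post-agonist.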
HEK293 tox – cytotoxic compounds in HEK 293 cells | HEK 293 viability, ATP luminescence (CellTiter-Glo), 48-72 h | AID 1345083 | 94,000 compounds, 6.6% hits | Potency, µM (titrated, usually from 115 µM), inactives show at the top dose activity change, negative = cytotoxicity, hits mostly inhibitors; further: nearly all actives have a fitted effect of over 60% in size
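250 HEK 293 cells/well; compound by pintool; incubated 48 or 72 hr at 37 degree Celsius; CellTiter-Glo added, 10 min RT, luminescence imaged.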
Luciferase inh – Photinus pyralis luciferase inhibition. Potency, µM (top dose mostly 115 µM), actives largely listed as inhibitors. purified P. pyralis luciferase, luminescence, biochemical. P08659. 76,000 compounds, 2.5% hits; further: nearly all actives have a fitted effect of over 65% in size
Target sequence (P08659 whole entry, looked up): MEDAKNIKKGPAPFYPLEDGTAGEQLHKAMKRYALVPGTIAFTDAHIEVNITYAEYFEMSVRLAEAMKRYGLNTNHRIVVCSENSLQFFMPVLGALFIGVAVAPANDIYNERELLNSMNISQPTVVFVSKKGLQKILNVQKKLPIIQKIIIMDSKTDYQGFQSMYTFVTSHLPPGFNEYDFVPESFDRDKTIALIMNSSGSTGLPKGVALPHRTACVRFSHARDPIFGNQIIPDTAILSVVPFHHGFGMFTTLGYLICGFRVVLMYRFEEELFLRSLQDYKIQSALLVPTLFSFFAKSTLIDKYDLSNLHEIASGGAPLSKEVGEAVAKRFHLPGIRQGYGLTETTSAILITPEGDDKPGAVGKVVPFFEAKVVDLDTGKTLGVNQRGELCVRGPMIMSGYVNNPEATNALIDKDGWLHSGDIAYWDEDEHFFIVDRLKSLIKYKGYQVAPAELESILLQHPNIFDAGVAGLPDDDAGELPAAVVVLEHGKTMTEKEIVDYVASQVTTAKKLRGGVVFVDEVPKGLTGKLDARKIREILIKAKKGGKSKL
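Luminescence read by CCD imaging after purified firefly luciferase (10nM final) was added to substrate buffer holding 10uM D-luciferin and 10uM ATP, pH 7.5, pre-dosed with compound.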
* hit, by the source's call; i = inactive; ? = inconclusive; · = not tested or not shown; [ ] = another dose, or the depositor's remark. In the library only some 7.4% were active in any assay of this set; here they are far more common. Unless noted, the call rests on the fitted dose curve; in most records, active means well fitted curve in the direction sought with a large enough effect; inconclusive means small, poorly fitted or top-dose-only effect, or another doubt; inactive means no such curve, though single readings can be large; an effect the other way counts as inactive or inconclusive. Unless noted, on the % scale 0 is the no-effect control and ±100 the full control effect; potency means the concentration at half of the fitted maximal effect.

SMILES	3T3 cytotox	HEK293 viab	SNCA expr inh	hNpr1 antagonist	HEK293 tox	Luciferase inh
C=CCN1C[C@H]2COc3ccccc3[C@H]2N(C(=O)OCC)CCC1=O	?	·	·	·	-21%	·
O=C(NCCc1ccccc1)C1CCCN(Cc2cccc(-c3ccsc3)c2)C1 (stereo not given)	40µM*	·	·	·	?	·
NC(=O)Cc1c[nH]c2ncc(-c3ccccc3F)cc12	?	7%[87.6 µM]	4%[87.6 µM]	-13%[70.6 µM]	-28%[230 µM]	i
Cc1cccc(-c2noc([C@@H]3C[C@@H](O)CN3Cc3ccccn3)n2)c1	-27%[138 µM]	-5%[87.6 µM]	173%[87.6 µM]	-25%[70.6 µM]	?	50µM*
O=C(c1nnc(COc2ccc(F)c(F)c2)n1-c1ccccc1)N1CCC[C@@H]1C(c1ccccc1)c1ccccc1	4.5µM*	?	?	-6%	?	i
Cc1ccc(NC(=O)N2Cc3[nH]cnc3C[C@H]2c2nc(C(C)C)no2)cc1	-13%[174 µM]	-1%[87.6 µM]	21%[87.6 µM]	6%[70.6 µM]	4%[172 µM]	?
Cc1nn2c(c1-c1ccccc1N1CCCC1)N(C(=O)COc1ccccc1)CCC2	?	?	?	-14%[70.6 µM]	71µM*	i
Cc1cnc(C)c(-c2cc(O)c3c(c2)CN(C(=O)c2ccncn2)CCO3)n1	-19%	1%	-5%	1%	-1%	i
COCCN1C(=O)c2cccn2CC1CNC(=O)c1ccc(-n2c(C)ccc2C)cc1 (stereo not given)	?	-10%	-10%	·	25µM*	·
Cc1ccc(C)c(S(=O)(=O)c2nnn3c2nc(NCCCOC(C)C)c2ccccc23)c1	-32%	0%	-7%	·	-1%	·
CC(C)C[C@@H]1N[C@H](C(=O)NCc2ccc(C#N)cc2)Cc2c[nH]c3cccc1c23	25µM*	?	?	-11%[70.6 µM]	56µM*	i
COc1ccc(CN2CCCC3(CNc4ccccc4[S+](=O)([O-])N3)C2)cc1 (stereo not given)	?	5%	1%	3%	?	i
COc1ccc(-c2noc([C@@H]3Cc4nc[nH]c4CN3Cc3ccc(NC(C)=O)cc3)n2)cc1	-22%	-12%	?	1%	-7%	35µM*
CN1c2cc(C(=O)Nc3cccc(Cl)c3)ccc2C(=O)N2CCCCC21 (stereo not given)	?	-3%[12.5 µM]	174%	-12%	?	14µM*
O=C(c1ccc2[nH]ccc2c1)N1CCC2(CC1)Nc1ccccc1NC2=O	-14%	-9%	-14%	-10%	40µM*	i
COc1cccc(N2CCN(C(=O)CCC[C@H]3NC[C@@H]4C[C@H]3CN(Cc3ccccc3)C4)CC2)c1	?	3%	-9%	-1%	?	i
COc1ccc(N2CCN(c3ncnc4c3cnn4-c3ccc(F)cc3)CC2)cc1	·	9%	0%	·	·	·
Cc1ccc(-c2cc(N3CCCN(C(=O)c4sccc4C)CC3)n[nH]2)cc1C	?	-9%	37%	-20%	?	?
CS(=O)(=O)N1CCCN(c2cc(C3CC(O)C3)nc(N)n2)CC1 (stereo not given)	-4%	-13%	?	-6%	i	i
Cc1ccccc1Nc1n[nH]c(C(O)c2cccc(C(F)(F)F)c2)n1 (stereo not given)	?	6%[87.6 µM]	-11%[87.6 µM]	-19%[70.6 µM]	?	i
O=C(Nc1ccc(Cl)cc1)N1CCN(c2nccc(Nc3ccccc3F)n2)CC1	?	4%[12.5 µM]	-16%	·	28µM*	·
O=C(c1ccnnc1)N1CC(F)(F)C[C@H]1c1nc(-c2ccccc2)no1	-12%	6%	26%	8%	-7%	i
C[C@@H]1CN(c2cc(C3CC3)ncn2)C[C@@]1(O)C1CCC1	-22%	-3%	20%	3%	?	i
COc1cccc(C(=O)NC2CCCN(c3cc(-c4ccc(F)cc4)[nH]n3)C2)c1 (stereo not given)	45µM*	-18%	-15%	-17%	?	?
CCN1c2cc(C(=O)Nc3ccc(C)cc3C)ccc2C(=O)N2CCCCCC21 (stereo not given)	?	12%[12.5 µM]	2%	0%	?	i
SMILES	3T3 cytotox	HEK293 viab	SNCA expr inh	hNpr1 antagonist	HEK293 tox	Luciferase inh
CC(C)CNc1ccc2c(n1)C(C)(C(=O)NCCc1cnc[nH]1)CN(Cc1ccccc1)C2 (stereo not given)	32µM*	-24%	-19%	3%	?	i
Cc1noc(C)c1-c1cc2c(cc(C)n2C)c(-c2ccc(CO)cc2)n1	32µM*	-1%[87.6 µM]	23%[87.6 µM]	1%[70.6 µM]	?	i
COc1ccc(-c2cc(-c3c(C)noc3C)c3cncn3c2)cn1	50µM*	-3%[87.6 µM]	?	1%[70.6 µM]	?	i
O=C1N2CCCC2CN1C1CCN(Cc2ccc(OC(F)(F)F)cc2)CC1 (stereo not given)	?	-3%	-14%	?	40µM*	i
CC(C)C(=O)N1CCCC(c2noc(COc3ccccc3F)n2)C1 (stereo not given)	-20%	-10%	64%	10%	?	40µM*
COc1ccc(OCC2(C)COc3ccc(C(=O)NCc4ccc(F)cc4)cc3N2)cc1 (stereo not given)	28µM*	0%[87.6 µM]	?	-30%[70.6 µM]	28µM*	i
COc1ccc(CN2Cc3[nH]cnc3C[C@H]2c2nc(-c3ccc(C(F)(F)F)cc3)no2)cc1	?	-26%	-31%	-24%	?	40µM*
CCN1C(=O)CCN(Cc2cn(C)c3ccccc23)CC12CCOCC2	?	3%	-1%	·	79µM*	·
O=C(c1ccncc1)N1CC2CCC(C1)N2Cc1cccc(-c2ccsc2)c1	-25%	-9%	-2%	·	?	·
CN1C(=O)C2(CCN(Cc3cccc4ccccc34)C2)c2ccccc21 (stereo not given)	?	-22%[87.6 µM]	?	-6%[70.6 µM]	28µM*	i
CCOc1ccc(NC(=O)NCC2CCOCC2)cc1	-19%	4%	4%	-2%	-21%	i
CCC(C)S(=O)(=O)c1oc(-c2ccc(F)cc2)nc1S(=O)(=O)c1ccc(F)cc1 (stereo not given)	·	28µM*	?	·	·	·
CC(NC(=O)c1cc(-c2ccncc2)cn1C)c1ccc(F)cc1 (stereo not given)	-24%	-20%	?	-10%	79µM*	i
Cc1ccc(CNC(=O)C2(c3ccc(NC(=O)C4CC4)cc3)CCCCC2)o1	?	6%	-21%	-10%	45µM*	i
O=C(NCCNC(=O)c1cccc(-c2ccsc2)c1)NC1CCCC1	-25%	3%[12.5 µM]	-4%	·	?	·
O=C(c1ccc(Cl)cc1)N1CCn2c(nn(-c3cccc(Cl)c3)c2=O)C1	?	9%	2%	·	?	·

High-throughput results as filed in PubChem.
